Assay outcomes as filed in PubChem.
HttQ103 aggreg: qHTS Multiplex Assay to Identify Dual Action Probes in a Cell Model of Huntington: Aggregate Formation (GFP); AID 1688, 2009; Potency, µM (highest dose often 46.1 µM), for the others: at the top dose activity change, negative = inhibition, hits mostly inhibitors; PC12 HttQ103-GFP aggregates, Acumen cytometry, 40 h; 220,000 tested, 1.1% active; active = well fitted curve in the direction sought with a large enough effect; inconclusive = small, poorly fitted or top-dose-only effect, or another doubt; inactive = no such curve, though single readings can be large; an effect the other way counts as inactive or inconclusive; also: potency is read from the fitted curve at half-maximal effect; % is scaled to controls: 0 for no effect and ±100 for the full control effect; nearly all actives have a fitted effect of over 60% in size
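Aggregate formation scored by laser-scanning cytometer (488 excitation, 500–530 emission) in lysed PC12 cells expressing Q103-GFP after 100 nM tebufenozide induction; library tested in dose series, with ATPLite reagent added in the multiplex.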
PNC assembly inh: High Content Assay for Compounds that inhibit the Assembly of the Perinucleolar Compartment; activity change (PNC), negative = inhibition, % at 10 µM; AID 2417, 2010; PC3M PTB-GFP, PNC prevalence imaging, 16 h; active compounds read low; 140,000 tested, 3.1% active;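 active = readout at or below -70, meaning at least 70% loss of cells showing the perinucleolar compartment, a nuclear body marking cancer cells; inconclusive = readout between -30 and a set limit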;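 also: plate controls were DMSO wells for no effect and camptothecin positive control wells for full effect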
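PC3M cells stably expressing PTB-GFP, 750–1000 cells/well, treated 16 h at 37 °C with compound (23 nl of library stock), in duplicate. After paraformaldehyde fixation and Hoechst stain, imaged at 20x; PNC prevalence scored by image analysis.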
HTT cytoprotect: qHTS Multiplex Assay to Identify Dual Action Probes in a Cell Model of Huntington: Cytoprotection (ATP). Potency, µM (top dose mostly 56.4 µM), for inactives: cytoprotection (ATP increase), hits mostly activators. 230,000 tested, 0.14% active. PC12 HTT-Q103 induced, cytoprotection, ATP luminescence, 40 h. AID 1471, 2008; active = well fitted curve in the direction sought with a large enough effect; inconclusive = small, poorly fitted or top-dose-only effect, or another doubt; inactive = no such curve, though single readings can be large; an effect the other way counts as inactive or inconclusive; also: potency is read from the fitted curve at half-maximal effect; % of control where 0% means no effect; nearly all actives have a fitted effect of over 45% in size
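Readout: ATPlite luminescence (ATP level). Model: stable PC12, inducible Htt exon1 Q103-GFP. Inducer: tebufenozide, 100 nM final. Compounds: dose series. No G418 in medium.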
HPGD block: qHTS Assay for Inhibitors of HPGD (15-Hydroxyprostaglandin Dehydrogenase); Potency, µM, for the others: at the top dose activity change, negative = inhibition, actives largely listed as inhibitors; AID 894, 2007; 150,000 tested, 4.3% active; purified HPGD, NADH fluorescence kinetic, PGE2 substrate; 15-hydroxyprostaglandin dehydrogenase [NAD(+)] (Homo sapiens), P15428; also: potency is read from the fitted curve at half-maximal effect; % is scaled to controls: 0 for no effect and ±100 for the full control effect
Target sequence (P15428 whole entry, looked up): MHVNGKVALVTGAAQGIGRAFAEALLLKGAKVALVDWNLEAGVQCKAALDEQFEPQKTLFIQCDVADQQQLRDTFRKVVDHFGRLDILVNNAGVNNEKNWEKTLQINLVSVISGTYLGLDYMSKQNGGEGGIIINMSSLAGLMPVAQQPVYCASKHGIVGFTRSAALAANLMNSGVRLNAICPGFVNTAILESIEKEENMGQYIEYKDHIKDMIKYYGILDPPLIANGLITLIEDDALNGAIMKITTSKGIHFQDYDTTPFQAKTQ
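NADH formation kinetics: reaction with 30 uM PGE2 and 1 mM NAD+ (final), 20 nM enzyme, Tris-HCl pH 8 with Tween 20, after 15 min compound preincubation at room temperature. Fluorescence change, last versus first of five reads.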
GoLoco inh red: qHTS Assay for Inhibitors of RGS12 GoLoco Motif Activity (Red Fluorophore). Guanine nucleotide-binding protein G(i) subunit alpha-1 (Homo sapiens), P63096. Gai1:RGS12 GoLoco peptide FP, rhodamine, 10 min. Potency, µM (highest dose often 61.6 µM), without a hit: at the highest dose activity, negative = inhibition, usual class: inhibitors. 230,000 tested, 0.44% active. AID 880, 2007; active = well fitted inhibition curve with a large enough effect, not every such curve was filed as active; inactive = no such curve, though single readings can be large or run the other way; also: potency is read from the fitted curve at half-maximal effect; % is scaled to controls: 0 for no effect and ±100 for the full control effect; nearly all actives have a fitted effect of over 30% in size
Target sequence (P63096 whole entry, looked up): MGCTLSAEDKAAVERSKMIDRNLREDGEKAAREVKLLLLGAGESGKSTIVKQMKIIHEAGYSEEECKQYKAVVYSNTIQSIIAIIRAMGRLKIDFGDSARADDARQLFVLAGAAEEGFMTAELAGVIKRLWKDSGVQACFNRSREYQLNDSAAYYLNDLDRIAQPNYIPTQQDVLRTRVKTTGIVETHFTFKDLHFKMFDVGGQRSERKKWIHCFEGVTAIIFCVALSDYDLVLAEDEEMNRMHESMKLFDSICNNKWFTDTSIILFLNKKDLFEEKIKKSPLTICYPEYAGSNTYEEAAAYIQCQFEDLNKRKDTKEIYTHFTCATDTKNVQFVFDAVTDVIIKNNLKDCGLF
ALDH1A1 inh: qHTS Assay for Inhibitors of Aldehyde Dehydrogenase 1 (ALDH1A1); Purified ALDH1A1, NADH fluorescence, propionaldehyde substrate; Potency, µM (highest dose often 75.3 µM), for inactives: at the top dose activity, negative = inhibition, most hits filed as inhibitors; 220,000 tested, 7.3% active; AID 1030, 2008;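 also: potency is read from the fitted curve at half-maximal effect; plate controls were no enzyme wells and a reference inhibitor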
* = called active by the depositor; ? = inconclusive; . = no result given; [ ] = remark or other dose. Rows were chosen to be rich in hits. Some 11% of all compounds tested hit in one or more screens of this group. Unless noted, calls follow the shape of the dose curve; as a rule, active = well fitted inhibition curve with a large enough effect (not every such curve was filed as active); inconclusive = small, poorly fitted or top-dose-only effect, or another doubt; inactive = no such curve, though single readings can be large or run the other way.

SMILES	HttQ103 aggreg	PNC assembly inh	HTT cytoprotect	HPGD block	GoLoco inh red	ALDH1A1 inh
Cc1ccc(S(=O)(=O)NCc2c(-c3ccccc3)noc2C)cc1	-7.2%[9.22 µM]	.	-3.3%[10 µM]	.	5.2%	3.98µM*
CC(C)c1ccc(CN(C(=O)/C=C/c2ccco2)C2CCS(=O)(=O)C2)cc1 (stereo not given)	-7.3%[9.22 µM]	.	12.9%[10 µM]	.	8.3%	17.8µM*
O=c1cc(O)nc(SCc2ccc(Cl)cc2)[nH]1	-13.3%	18.7	-4.1%	-11.2%	44.0%	9.2%
CO/N=C(/C(=O)N[C@@H]1C(=O)N2C(C(=O)O)=C(C[n+]3ccc(N)n3CCO)CS[C@H]12)c1csc(N)n1	-9.2%	.	-7.0%	.	.	.
CCOC(=O)c1c(-c2ccccc2)csc1/N=C/C1C(=O)CCCC1=O	?	38.1	.	-6.7%	36.7%	3.55µM*
Cc1ccc(OCCOc2ccc(Br)cc2)c([N+](=O)[O-])n1	-29.7%	-21.5	11.9%[10 µM]	10µM*	-5.5%	?
CCc1ccc2c(c1)C(=O)C(=O)N2CC(=O)Nc1ccc(NC(=O)c2ccccn2)cc1	13.7%[9.22 µM]	.	1.0%[10 µM]	.	7.8%	0.224µM*
O=C(COc1cccc(Br)c1)NN=C1c2ccccc2-c2ccccc21	3.0%	-119.3*	-8.0%[10 µM]	-7.0%	0.0%	-0.4%
CSc1ccccc1NS(=O)(=O)c1ccccc1	-7.6%	-29.4	-7.8%	-8.4%	4.6%	8.91µM*
O=C(c1ccc(COc2ccc3c(c2)CCC3)o1)N1CCN(c2ccccc2)CC1	.	.	-8.9%[0.074 µM]	.	.	.
CN1CCC(OC(=O)C(Oc2ccc(Cl)cc2)Oc2ccc(Cl)cc2)CC1	-12.0%	.	3.6%	.	.	.
C=CC[C@@H]1/C=C(\C)C[C@H](C)C[C@H](OC)[C@H]2O[C@@](O)(C(=O)C(=O)N3CCCC[C@H]3C(=O)O[C@H](/C(C)=C/[C@@H]3CC[C@@H](O)[C@H](OC)C3)[C@H](C)[C@@H](O)CC1=O)[C@H](C)C[C@@H]2OC	34.7%	.	4.3%	.	.	.
Cc1c(N=NC2=C(O)CC(C)(C)CC2=O)c(=O)n(-c2ccccc2)n1C	-15.5%[9.22 µM]	.	-0.3%[10 µM]	.	-39.9%	10µM*
Cc1ccc(C(NC(=O)N2CCOCC2)=C(Cl)Cl)cc1F	15.0%	4.6	-2.5%[4.97 µM]	-14.8%	-9.8%	0.112µM*
CCCCCCC(=O)OCC(=O)c1ccc2c(c1)NC(=O)CO2	0.9%	.	?	.	2.3%	3.55µM*
CN(C)c1ccc(/C=N/NC(=O)c2ccccc2)cc1	.	.	.	.	3.5%	?
O=C(NNC(=S)Nc1ccc(Cl)cc1)c1cccs1	7.1%[9.22 µM]	.	10.2%[10 µM]	.	6.2%	11.2µM*
CC1(C)CC(=O)C2=C(C1)OC(N)=C(C#N)[C@@]21C(=O)N(CC(N)=O)c2ccccc21	2.0%	-12.8	-2.6%	.	.	17.9%
Cc1ccccc1-c1cc2c(nn1)-c1ccccc1C2=O	25.1µM*	18.8	-122.9%	?	5.5%	25.1µM*
NC(=O)c1cc2ccc(O)cc2oc1=Nc1ccccc1	7.08µM*	51.7	-20.6%	?	-0.1%	?
Cc1cc(C)nc(SCC(=O)N/N=C/c2cccn2-c2cccc(C(F)(F)F)c2)n1	17.3%	-108.4*	-10.7%	-7.7%	-34.1%	-0.5%
COc1ccccc1N1CCN(C(=O)/C=C/c2ccc(C)cc2)CC1	-5.9%	39.9	-6.2%[10 µM]	-6.4%	7.3%	-1.9%
CC(=O)C1=C(O)C(=O)N(Cc2ccco2)C1c1ccc2c(c1)OCO2 (stereo not given)	-11.1%	18.8	-3.0%[10 µM]	-12.9%	6.2%	?
CC1(C)OC2CC3C4CCC5=CC(=O)C=C[C@@]5(C)[C@]4(F)C(O)C[C@@]3(C)[C@]2(C(=O)CO)O1 (stereo not given in full)	.	.	-54.9%	-7.1%	21.7%	-12.0%
CCC(C)NC(=O)c1ccc2c(SCC(=O)O)c3c(nc2c1)CCCC3 (stereo not given)	23.2%	12.1	.	22.4µM*	-2.9%	?
SMILES	HttQ103 aggreg	PNC assembly inh	HTT cytoprotect	HPGD block	GoLoco inh red	ALDH1A1 inh
CCOc1cccc(=O)c2c(C)n(Cc3ccco3)c(C)c12	10.3%	-100.0*	0.5%	?	36.4%	2.24µM*
Fc1ccccc1N1CCN(C(c2cccs2)c2nnnn2CCc2ccccc2)CC1 (stereo not given)	-9.0%	10.6	36.1%	-10.4%	11.3%	?
Cc1c(NC(=O)CSc2nnc3c4ccccc4n(CCc4ccccc4)c3n2)c(=O)n(-c2ccccc2)n1C	-3.5%	-89.7*	-64.2%	-3.7%	3.1%	?
c1ccc(CCNc2ncnc3scc(C4COc5ccccc5O4)c23)cc1 (stereo not given)	-21.1%	?	-58.5%	-15.6%	12.6%	0.0562µM*
Cc1cccc(N(Cc2ccccc2)C(=O)CCl)c1	?	.	.	.	-2.3%	0.282µM*
Clc1ccc(Cl)c(Cl)c1Cl	.	.	-4.1%	-8.2%	3.7%	1.4%
CC(C)c1nc(SCC(=O)N2CCCC2)c2ccccc2n1	?	25.8	35.5%	-13.0%	4.2%	3.16µM*
CC(=O)C1=C(C)N(Cc2ccccc2)C(=O)N[C@H]1c1ccco1	?	.	5.9%[10 µM]	-5.5%	19.0%[14.2 µM]	-11.9%[13.5 µM]
O=C(NC(=S)Nc1ccccc1N1CCOCC1)c1cccs1	?	11.7	-9.7%[10 µM]	-14.3%	10.0%	39.8µM*
CCOC(=O)c1ccc(N2C(=O)CC(N(Cc3ccc4c(c3)OCO4)C(=O)Nc3ccccc3)C2=O)cc1 (stereo not given)	20.1%	-5.2	-11.7%	-9.2%	1.8%	12.6µM*
Nc1ccc2nc(SCC(=O)Nc3ccc(N4CCOCC4)c(Cl)c3)sc2c1	12.4%	-10.4	.	-17.2%	-73.7%	?
O=C(Nc1ccccc1Cl)c1cc(S(=O)(=O)N2CCCCC2)ccc1N1CCOCC1	2.0%	25.1	-6.9%	-21.4%	5.2%	-4.3%
CCOC(=O)CNC(=O)CSc1nc2cccnc2n1Cc1ccccc1	6.6%	-80.5*	3.5%[10 µM]	-10.4%	-5.0%	?
CSc1cccc(NC(N)=S)c1	-5.0%[9.22 µM]	.	1.2%[10 µM]	.	5.5%	.
COc1ccc(NC2CC(=O)N(c3ccccc3)C2=O)cc1 (stereo not given)	18.0%	-5.2	-4.8%	-2.9%	10.3%	?
Cc1cccc(C(=O)NC(=S)Nc2ccc(S(=O)(=O)N3CCCCC3)cc2)c1	?	-21.4	-32.6%	-9.7%	2.0%	8.91µM*
CCCCNS(=O)(=O)c1ccc2nc(SCC(=O)Nc3ccccc3Cl)[nH]c2c1	-20.4%	-6.0	1.7%[10 µM]	.	.	?
C/C(O)=C1\C(=O)[C@@H]2[C@H]3c4c[nH]c5cccc(c45)C[C@H]3C(C)(C)N2C1=O	.	.	-117.1%	.	7.7%	-3.6%
CSC(=Nc1ccccc1)C1=C(O)COC1=O	18.0%	16.3	-1.3%[10 µM]	-1.7%	0.5%	25.1µM*
Cn1c(=O)cc(OCCCC(=O)NC2CCCC2)c2ccccc21	32.9%	-13.3	-29.6%	14.1µM*	-0.4%	2.8%
